Holding throughout (assay): NCI-60 one-dose screen, 48 h (100 = growth as untreated, 0 = no growth, -100 = all killed)
Holding throughout (conditions): 10 µM unless noted

The subject of experiment [1] is T-47D breast.
In experiment [2] the test system is BT-549 breast.
In experiment [3] the test system is MDA-MB-435 melanoma.
Experiment [4] relates to SW-620 colon.
Experiment [5] relates to MCF7 breast.
In experiment [6] the test system is HCT-116 colon.
Experiment [7] deals with HCC-2998 colon.
For experiment [8], the system named is KM12 colon.
The subject of experiment [9] is MDA-MB-468 breast.

“And” between values parts separate entries of the source, which are not always exact repeats. Identical values can stand only once. Compounds without any hit were thinned out: in the full panel of roughly 83,000, 20% have a hit.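 A percent growth of 40 corresponds to 60% growth inhibition; 0 means no net growth; -100 means all cells died. Active threshold: below 10.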 Unmarked numbers belong to inactive results. The source made the active and inactive calls.

In the case of `COc1cc(C=O)ccc1OC(=O)c1cc(-c2ccc(C)cc2)n(-c2ccc(S(C)(=O)=O)cc2)n1`, the growth in experiment [1] was 105%; in [2], 126%; in experiment [3], 104%; in experiment [4], 124%; in [5], 88.4%; in experiment [6] it was 98.7%. Further, the growth in [7] was 118%; in experiment [8], 104%; in [9] it was 124%.

As to `COc1ccccc1Nc1nnc(-c2c[nH]c3ccccc23)o1`, the growth in experiment [1] is 16.6%; in experiment [2], 39.7%; in experiment [3] it was -40.8% (active); in experiment [4], 40.9%; in [5], 10.6%; in [6], 12.5%. Moreover, the growth in [7] is 7.55% (active); in [8], 2.26% (active); in experiment [9] it was -25.4% (active).

With `CC1=C(C(=O)OCc2ccccc2)C(c2cccc3ccccc23)n2c(nc3ccccc32)N1` (stereo not drawn), the growth in [1] is 30.2%; in experiment [2], 25%; in experiment [3] it was -45.5% (active); in experiment [4] it was 23.7%; in [5], 12.7%; in experiment [6] it was 17.7%. The growth in experiment [7] is 57%; in [8] it was 19.1%; in experiment [9] it was -42.5% (active).

On to `O=C(CSc1nc2sc3c(c2c(=O)n1-c1ccc(Cl)cc1)CCCC3)NNC(=O)c1ccc(F)cc1`, for which the growth in experiment [1] is 74%; in experiment [2] it was 67.3%; in experiment [3], 98.2%; in experiment [4], 91%; in [5], 61.9%; in [6], 78.3%. Further, the growth in experiment [7] is 113%; in experiment [8], 101%; in experiment [9], 95%.

Take `COc1cc(/C=C/C(=O)c2cnn(-c3cc(=O)[nH]c4ccc(Br)cc34)c2C)cc(OC)c1OC`: the growth is -47.3% (active) in [1]; -44.7% (active) in [2]; 0.423% (active) in experiment [3]; -67.4% (active) in experiment [4]; -46% (active) in [5]; -68.9% (active) in experiment [6]. The figures for the growth in experiment [7], in experiment [8] and in experiment [9] were -96.8% (active), -42.6% (active) and -80.6% (active), respectively.

Regarding `CC1(C)CC(=O)C2=C(C1)OC(N)=C(c1nc3ccccc3[nH]1)C2c1ccc(Cl)cc1` (stereo not drawn), the growth was 72.3% and 117% in [1]; 57.5% and 123% in experiment [2]; 60.5% and 109% in [3]; 81% and 104% in experiment [4]; 56.4% and 93.7% in experiment [5]; 63.4% and 103% in experiment [6]. In addition, the growth in experiment [7] is 76.9% and 111%; in experiment [8] it was 36.7% and 100%; in experiment [9], 47.3% and 103%.

For `Cc1ccc(N=Nc2c(N)nn3c(-c4cc5cc(Br)ccc5oc4=O)ccnc23)cc1`, the growth in experiment [1] was 56.4%; in experiment [2] it was 53%; in experiment [3], 113%; in experiment [4] it was 107%; in experiment [5], 51.1%; in experiment [6], 44.5%. In addition, the growth in experiment [7] is 87.1%; in experiment [8], 72.4%; in experiment [9] it was 73.5%.

For `CC[C@@]12CC(C(=O)OC)=C3Nc4cc5c(cc4[C@@]34CCN(C[C@H]3O[C@H]31)[C@@H]24)[C@@H]1[C@H](O5)[C@@H](O)[C@@]2(CC)CC(C(=O)OC)=C3Nc4cc(O)ccc4[C@@]34CCN1[C@@H]24`, the growth is -37.5% (active) in experiment [1]; -87.6% (active) in [2]; -54.3% (active) in experiment [3]; -71.1% (active) in experiment [4]; -56.8% (active) in experiment [5]; -50.4% (active) in [6]. Also, the growth is -85.4% (active) in experiment [7], -46.6% (active) in experiment [8] and -78.5% (active) in [9].

In the case of `Cc1nn(-c2ccccc2)c2nc(C)n(CC(=O)N/N=C/c3cccc([N+](=O)[O-])c3)c(=O)c12`, the growth in [1] is 77.6%; in experiment [2], 82.8%; in experiment [3] it was 101%; in [4], 101%; in [5], 85.5%; in experiment [6], 87.6%. In addition, the figures for the growth in [7], in experiment [8] and in experiment [9] were 116%, 101% and 93.3%, respectively.

`CS(=O)(=O)Nc1cc(-c2ccc3ncnc(Nc4ccc(OCc5cccnc5)c(Cl)c4)c3c2)cnc1Cl`: the growth is -39% (active) in [1]; -55.6% (active) in experiment [2]; -9.37% (active) in experiment [3]; 6.78% (active) in experiment [4]; -8.39% (active) in experiment [5]; -71.6% (active) in [6]. Further, the values for the growth in experiment [7], in experiment [8] and in experiment [9] were -60.4% (active), 10.8% and -81.3% (active), respectively.

Regarding `Cc1oc(-c2ccccc2)nc1CN[C@@H]1C[C@@H]2C[C@H]([C@H]1C)C2(C)C`, the growth was 0.388% (active) in [1]; 39.3% in [2]; 71.3% in experiment [3]; 22.8% in [4]; -4.81% (active) in experiment [5]; 9.06% (active) in experiment [6]. Further, the growth was -75.6% (active) in experiment [7], 64.3% in experiment [8] and -83.7% (active) in experiment [9].

`Clc1ccc2c(NCCNC34CC5CC(CC(C5)C3)C4)ccnc2c1`: the growth in experiment [1] is -47.2% (active); in [2], -86.5% (active); in [3], -72.3% (active); in experiment [4], -47.1% (active); in [5] it was -78.7% (active); in experiment [6], -40.1% (active). Besides, the growth in experiment [7] is -89.5% (active); in [8], -96.8% (active); in experiment [9], -92.3% (active).
